Only some compounds are listed: those with a hit (about 5.7% of all), similar ones and a draw of the others.
IL-1B inflam inh = inhibitors of inflammasome signaling (IL-1 beta secretion); THP-1 LPS/ATP IL-1B secretion, AlphaLISA, 16 h; active compounds read low; activity change, % at 57.5 µM; 4.7% of 360,000 active; AID 743279; in the data active = activity change below about -50%; inconclusive = mostly about -30% to -49%
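Secreted IL-1B measured by AlphaLISA bead assay after 16 h compound exposure of THP-1 cells; compounds (final up to 57.5 uM) added 1 h before LPS (250 ng/mL) and ATP (1.25 mM) stimulation; lower signal means less secretion.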
TGFb inhibitor = blocks TGF-b signaling. Potency, µM (top dose mostly 46.1 µM), actives largely listed as inhibitors. HepG2 CAGA-GFP TGF-b/SMAD3 reporter, GFP fluorescence, 18 h; TGF-beta stimulated, 500 pg/mL final. 1.2% of 410,000 active; note: nearly all actives have a fitted effect of over 65% in size
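HEPG2 CAGA-GFP reporter cells (1000/well, DMEM with 1% FBS) received compounds, then recombinant TGF-beta at 500 pg/mL final for 18 hours at 37 degrees C. Per-cell GFP summed per well was normalised to unstimulated and stimulated DMSO controls before curve fitting.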
ATXN2 expr inh = ATXN2 expression inhibition. HEK-293 ATXN2-luciferase reporter, luminescence, 24 h. Potency, µM (series often up to 57 µM), most hits filed as inhibitors. 0.72% of 360,000 active. AID 1745845; note: nearly all actives have a fitted effect of over 55% in size
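qHTS (up to 57 uM final) was run with 24 h compound exposure of reporter cells at 37 °C. Each well was multiplexed: SteadyGlo luminescence measured ATXN2-luciferase expression after a fluorogenic Gly-Phe-AFC viability readout (25 uM final).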
HepG2 viability = kills HepG2 cells in TGF-b inhibitor counter-screen; 0.76% of 410,000 active; HepG2 CAGA-GFP viability, ATP luminescence, 18 h; Potency, µM (doses to about 46.1 µM), hits mostly cytotoxic; AID 588856
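HepG2 CAGA-GFP cells (1000/well, DMEM with 1% FBS) received compound, then TGF-beta at 500 pg/mL final, and were incubated 18 hours at 37 degrees C. Viability was read by CellTiter-Glo luminescence. Media-only wells were set as complete cell-killing and DMSO as no toxicity.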
ATXN viability = cell viability loss in ATXN counter-screen | S2 cells (HEK-293 line with an ATXN2-luciferase reporter) viability, CellTiter-Fluor protease fluorescence, 24 h | Potency, µM (titrated, usually from 56.7 µM), usual class: cytotoxic | 0.49% of 400,000 active; note: nearly all actives have a fitted effect of over 40% in size
Large screens that a line does not name were inactive. Unless noted, calls come from the whole dose curve; as a rule, active = well fitted curve in the direction sought with a large enough effect; inconclusive = small, poorly fitted or top-dose-only effect, or another doubt; inactive = no such curve, though single readings can be large; an effect the other way counts as inactive or inconclusive.

Cc1ccc(C(C)C)c(OCC(=O)N2CCC(c3nc4ccccc4o3)CC2)c1	TGFb inhibitor inconclusive (no result: IL-1B inflam inh, ATXN2 expr inh, ATXN viability)
Clc1ccc(OCCN2CCOCC2)cc1Cl	none
Cc1nc2c(OCc3ccc(C#N)cc3)cccn2c1N(C)C(=O)CCC1CCCC1	IL-1B inflam inh -55.3, TGFb inhibitor inconclusive, ATXN2 expr inh inconclusive
CCN(CC)CCNc1ccc(CO)c2oc3ccccc3c(=O)c12	IL-1B inflam inh -55.2, TGFb inhibitor inconclusive (no result: ATXN2 expr inh)
COc1cc(/C=C(\C#N)c2nc3ccc(C)cc3[nH]2)cc([N+](=O)[O-])c1O	TGFb inhibitor inconclusive, ATXN viability 17.8µM
O=C(COC(=O)c1ccccc1C(=O)c1ccccc1)NCc1ccc(F)cc1	IL-1B inflam inh -76.8
COc1cccc(NC(=O)C(=O)NCC(c2ccc3c(c2)OCO3)N2CCOCC2)c1 (centres undefined)	none (no result: IL-1B inflam inh)
Cc1ccccc1-c1nc(P(=O)(c2ccccc2)c2ccccc2)c(N2CCOCC2)o1	IL-1B inflam inh -67, ATXN2 expr inh inconclusive, ATXN viability inconclusive
O=C(c1cc(-c2ccccc2Cl)nc2ccccc12)N1CCN(c2ccccc2O)CC1	IL-1B inflam inh -70, ATXN viability inconclusive
CCC(=O)N1CCN(c2ccc(Cl)cc2NC(=O)c2ccc(N3CCCC3)c([N+](=O)[O-])c2)CC1	IL-1B inflam inh -51
c1ccc(OCCSc2nc3ccccc3[nH]2)cc1	none
NS(=O)(=O)c1ccc(CNC(=O)c2cc(-c3ccccc3)nc3ccccc23)cc1	none
FC(F)(F)c1cccc(Oc2nc(-c3ccccc3)nnc2C(F)(F)F)c1	IL-1B inflam inh inconclusive
CCC(C(=O)Nc1ccc(C(C)=O)cc1)n1c(C)c2cnn(-c3ccccc3)c(=O)c2c1C (centres undefined)	none (no result: IL-1B inflam inh)
CS(=O)(=O)c1nc(-c2ccc(F)cc2)cc(C(F)(F)F)n1	IL-1B inflam inh -103, TGFb inhibitor inconclusive, ATXN2 expr inh inconclusive, HepG2 viability 11µM, ATXN viability inconclusive
COC(C/C=C/C(=O)COCc1ccccc1)OC	IL-1B inflam inh -87, TGFb inhibitor inconclusive, ATXN viability inconclusive
CC(C)C(=O)N(Cc1ccc(F)cc1)Cc1nc2ccccc2c(=O)[nH]1	HepG2 viability 20µM
CN(Cc1ccccc1)C(=O)c1nc2ccccn2c1CN1CCc2sccc2C1	IL-1B inflam inh -94
COc1ccc(Br)cc1/C(C)=N/NC1=NCCN1	IL-1B inflam inh -76, TGFb inhibitor inconclusive
Cc1c(N2C(=O)/C(=C/c3ccccc3)SC2=S)c(=O)n(-c2ccccc2)n1C	none
O=C(NCc1ccccc1C(F)(F)F)c1cccc2c1C(=O)c1ccc(N3CCOCC3)cc1S2(=O)=O	none
O=[N+]([O-])c1ccc(N2CCN(Cc3ccccc3)CC2)s1	none
NS(=O)(=O)c1ccc(CCN2C(=O)/C(=C\c3ccc(Cl)cc3)SC2=S)cc1	IL-1B inflam inh -85, ATXN2 expr inh 25µM (no result: ATXN viability)
COc1ccc(S(=O)(=O)N(CC(=O)NCc2ccccn2)c2ccc(Cl)cc2)cc1	IL-1B inflam inh -54, TGFb inhibitor inconclusive
O=C(NNC(=S)Nc1ccc(Br)cc1)c1ccccc1	none
Cc1ccc(-c2nn(-c3ccccc3)cc2C=C2C(=O)CC(C)(C)CC2=O)cc1	TGFb inhibitor inconclusive, ATXN viability inconclusive
C[C@@H]1C[C@@H]2OC(=O)[C@]3(C)[C@H]2[C@@H](OC3(C)O)[C@]2(C)C(=O)C=C[C@H]12 (some centres undefined)	IL-1B inflam inh -90.3
c1cc(-c2cc3nc(NC4CCCCC4)ccn3n2)ccc1OCCN1CCOCC1	IL-1B inflam inh -76, TGFb inhibitor 11µM, ATXN2 expr inh inconclusive, ATXN viability 25µM
O=C(CSc1nnc(-c2ccc(F)cc2)o1)N1CCCc2ccccc21	ATXN viability inconclusive (no result: IL-1B inflam inh)
O=C(CSc1nc(C2CC2)nc2ccccc12)Nc1ccccc1N1CCOCC1	IL-1B inflam inh -76
O=C(COc1ccc(Cl)c(Cl)c1)NN1C(=O)C2C(C1=O)C1C=CC2C12CC2 (centres undefined)	none (no result: ATXN2 expr inh)
COc1cccc(CNC(=O)c2ccc3c(c2)nc2n3CCC(C)C2)c1OC (centres undefined)	none (no result: IL-1B inflam inh, ATXN2 expr inh, ATXN viability)
COc1cccc(-n2cc(C(=O)Nc3cccc(C(F)(F)F)c3)c3ccccc3c2=O)c1	TGFb inhibitor inconclusive (no result: IL-1B inflam inh, ATXN2 expr inh, ATXN viability)
CSc1cccc(CN2CCC(Oc3ccc(C(=O)N4CCCCC4)cc3)CC2)c1	IL-1B inflam inh -88, ATXN viability inconclusive
CC1CCN(C2CCN(C(=O)c3ccccc3F)CC2)CC1	HepG2 viability 11µM
CCOCCCNC(=O)C(c1ccc(C)cc1)N(Cc1cccs1)C(=O)c1ccccc1O (centres undefined)	IL-1B inflam inh -108.3
Cc1ccc(C)c(N2CCN(S(=O)(=O)c3ccc4c(c3)CCCN4C(=O)C3CCC3)CC2)c1	none (no result: IL-1B inflam inh)
CO[C@H]1C[C@@H]2CC[C@@H](C)[C@@](O)(O2)C(=O)C(=O)N2CCCC[C@H]2C(=O)O[C@H]([C@H](C)C[C@@H]2CC[C@@H](O)[C@H](OC)C2)CC(=O)[C@H](C)/C=C(\C)[C@@H](O)[C@@H](OC)C(=O)[C@H](C)C[C@H](C)/C=C/C=C/C=C/1C	TGFb inhibitor inconclusive (no result: IL-1B inflam inh, ATXN2 expr inh, ATXN viability)
O=C(NCc1ccccn1)c1ccc(Cn2c(=S)[nH]c3ccc(Br)cc3c2=O)cc1	none
Cc1cccc(N(C)c2nc3ccccc3c3nnc(C)n23)c1	TGFb inhibitor inconclusive (no result: IL-1B inflam inh, ATXN2 expr inh, ATXN viability)
CN1CCN(C(=O)CCN2C(=O)/C(=C\c3ccc(Cl)cc3)SC2=S)CC1	none
COc1ccc(-c2csc(NC3OC(=O)c4c3ccc(OC)c4OC)n2)cc1OC (centres undefined)	TGFb inhibitor inconclusive, ATXN2 expr inh inconclusive, ATXN viability inconclusive (no result: IL-1B inflam inh)
CCOc1ccc(NC(=O)c2ccccn2)cc1	TGFb inhibitor inconclusive, ATXN2 expr inh 10µM
C=CCNCC(=O)N1N=C(c2ccc3ccccc3c2)CC1c1ccc(OC)cc1 (centres undefined)	none
CCN(CC)CCCNC(=O)c1ccc(OCC(=O)Nc2ccccc2C(F)(F)F)c(OC)c1	IL-1B inflam inh -62, ATXN viability inconclusive
O=C(c1ccc(N2CCCCC2)c([N+](=O)[O-])c1)N1CCOCC1	none
Cc1c(CCOC(=O)c2ccc(N3CCOCC3)c([N+](=O)[O-])c2)sc[n+]1CC#N	IL-1B inflam inh -102, TGFb inhibitor inconclusive, ATXN2 expr inh inconclusive, ATXN viability inconclusive
CC(C)c1ccc(OCC(O)CNC(C)c2ccccc2)cc1 (centres undefined)	IL-1B inflam inh -85, TGFb inhibitor inconclusive
CC(C)(C)OC(=O)CNC(=O)c1[nH]cnc1C(=O)Nc1ccc(CNC(=O)OC(C)(C)C)cc1	TGFb inhibitor inconclusive, ATXN2 expr inh 32µM, ATXN viability inconclusive
O=S(=O)(Nc1ccc(-c2ccccc2)cc1)c1ccccc1	IL-1B inflam inh inconclusive, TGFb inhibitor inconclusive
CCCN(CC(=O)Nc1ccccc1OC)C(=O)c1ccc2[nH]c3c(c2c1)CC(C)CC3 (centres undefined)	IL-1B inflam inh -59.2, TGFb inhibitor inconclusive, ATXN2 expr inh inconclusive, ATXN viability inconclusive
O=C1CCc2cc(-c3csc(-c4ccc(O)cc4)n3)ccc2N1	none (no result: IL-1B inflam inh, ATXN2 expr inh, ATXN viability)
CC1(c2ccccc2)NC(=O)N(CC(=O)Nc2nc(-c3ccccn3)cs2)C1=O (centres undefined)	TGFb inhibitor inconclusive, ATXN2 expr inh inconclusive
CC(C)N1C(=O)S/C(=C\c2ccc(-c3ccc(Cl)c(C(=O)O)c3)o2)C1=O	HepG2 viability 12.6µM (no result: ATXN2 expr inh, ATXN viability)
CCc1ccccc1NC(=O)c1cc(S(=O)(=O)N2CCCc3ccccc32)ccc1F	ATXN viability inconclusive (no result: IL-1B inflam inh)
S=c1sc2c(Cl)ncnc2n1-c1ccccc1	IL-1B inflam inh -96, TGFb inhibitor inconclusive, ATXN viability inconclusive (no result: ATXN2 expr inh)
COc1ccc(NCc2cc3cc4c(cc3n(CC(=O)Nc3ccc(C)c(C)c3)c2=O)OCO4)cc1	none (no result: IL-1B inflam inh)
C[C@]12c3[nH]c4ccccc4c3CCN1C(=O)C(CC(=O)NCc1cccc(C(F)(F)F)c1)C[C@@H]2C(=O)N1CCOCC1 (some centres undefined)	IL-1B inflam inh inconclusive
